From PubChem BioAssay AID1159580 (chemical genetic matrix, 2015)
Among all 5,500 compounds or so, about 2,000 (36%) were called active. Inconclusive results (about 18%) are left out. No stated cut-off is given here; in the data, active means normalized growth mostly below about 0.91 (no sharp cut-off); inconclusive means no clear call, values can overlap the other calls; inactive means mostly above about 0.92. Some of the results follow.

Test: chemical genetic growth profiling, strain panel (AID 1159580);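 further: tested at 20 µM; growth read once vehicle control cultures reached saturation at 30 °C; 1 = growth at the plate median or of vehicle wells; lower values mean less growth of the strain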
Conditions: S. cerevisiae deletion strains, growth OD

Measured: normalized growth

OC(CCN1CCCCC1)(c1ccccc1)C1CC2C=CC1C2 (centres undefined)
inactive: locus YAL021C, strain ccr4, hits give low values 1.01 | locus YAL026C, strain drs2, hits give low values 1 | locus YAL030W, strain snc1, hits give low values 1.02 | locus YBL061C, strain skt5, hits give low values 1.02 | locus YBR009C, strain hhf1, hits give low values 0.985 | locus YBR023C, strain chs3, hits give low values 0.999 | locus YBR171W, strain sec66, hits give low values 1 | locus YBR231C, strain swc5, hits give low values 0.999 | locus YBR279W, strain paf1, hits give low values 0.99 | locus YCL011C, strain gbp2, hits give low values 1.01 | locus YCL016C, strain dcc1, hits give low values 1.04 | locus YCL061C, strain MRC1, hits give low values 0.996 | locus YCL069W, strain vba3, hits give low values 0.977 | locus YCR088W, strain abp1, hits give low values 1 | locus YDL005C, strain med2, hits give low values 1 | locus YDL040C, strain nat1, hits give low values 1 | locus YDR001C, strain nth1, hits give low values 0.997 | locus YDR069C, strain doa4, hits give low values 1.02 | locus YDR137W, strain rgp1, hits give low values 1.01 | locus YDR159W, strain sac3, hits give low values 0.992 | locus YDR195W, strain ref2 1.01 | locus YDR297W, strain sur2, hits give low values 1 | locus YDR334W, strain swr1, hits give low values 0.965 | locus YDR335W, strain msn5, hits give low values 1 | locus YDR392W, strain spt3, hits give low values 1.03 | locus YEL003W, strain gim4, hits give low values 0.993 | locus YEL037C, strain rad23, hits give low values 0.988 | locus YEL061C, strain CIN8 (second series), hits give low values 0.983 | locus YER015W, strain faa2, hits give low values 1 | locus YER016W, strain bim1, hits give low values 1.03 | locus YER111C, strain swi4, hits give low values 1 | locus YER155C, strain BEM2 (second series), hits give low values 1.01 | locus YFR010W, strain ubp6, hits give low values 0.966 | locus YGL167C, strain pmr1, hits give low values 1 | locus YGL173C, strain kem1, hits give low values 1.01 | locus YGL227W, strain vid30, hits give low values 0.989 | locus YGL240W, strain doc1, hits give low values 0.994 | locus YGL253W, strain hxk2, hits give low values 1.01 | locus YHR013C, strain ard1, hits give low values 1.03 | locus YHR027C, strain rpn1, hits give low values 0.991 | locus YHR030C, strain SLT2, hits give low values 0.977 | locus YHR079C, strain IRE1, hits give low values 0.996 | locus YHR142W, strain chs7, hits give low values 1 | locus YJL092W, strain hpr5, hits give low values 1.01 | locus YJL095W, strain BCK1 (second series), hits give low values 1 | locus YJL095W, strain BCK1, hits give low values 0.996 | locus YJL115W, strain asf1, hits give low values 0.984 | locus YJL129C, strain trk1, hits give low values 0.987 | locus YJL154C, strain vps35, hits give low values 0.987 | locus YJL164C, strain tpk1, hits give low values 0.997 | locus YJL166W, strain qcr8, hits give low values 0.982 | locus YJR066W, strain TOR1, hits give low values 0.935 | locus YKL160W, strain elf1, hits give low values 1.03 | locus YKR026C, strain gcn3, hits give low values 0.987 | locus YKR091W, strain srl3, hits give low values 1 | locus YLL001W, strain dnm1, hits give low values 0.993 | locus YLL026W, hits give low values 0.997 | locus YLL041C, strain sdh2, hits give low values 1.03 | locus YLR027C, strain aat2, hits give low values 1 | locus YLR113W, strain HOG1, hits give low values 0.987 | locus YLR221C, strain rsa3, hits give low values 0.993 | locus YLR258W, strain gsy2, hits give low values 0.998 | locus YLR262C, strain YPT6 (second series), hits give low values 0.984 | locus YLR320W, strain mms22, hits give low values 0.979 | locus YLR342W, strain FKS1, hits give low values 1.01 | locus YLR357W, strain rsc2, hits give low values 0.995 | locus YLR370C, strain arc18, hits give low values 1.01 | locus YLR384C, strain iki3, hits give low values 1.01 | locus YML120C, strain ndi1, hits give low values 0.981 | locus YMR058W, strain fet3, hits give low values 1 | locus YMR125W, strain sto1, hits give low values 0.985 | locus YMR129W, hits give low values 1 | locus YMR205C, strain PFK2, hits give low values 1.01 | locus YMR231W, strain pep5, hits give low values 0.995 | locus YNL071W, strain lat1, hits give low values 0.985 | locus YNL183C, strain NPR1, hits give low values 0.951 | locus YNL209W, strain ssb2, hits give low values 0.995 | locus YNL248C, strain rpa49, hits give low values 1 | locus YNL322C, strain KRE1 (second series), hits give low values 0.995 | locus YNR049C, strain mso1, hits give low values 1.01 | locus YOR001W, strain rrp6, hits give low values 0.949 | locus YOR070C, strain gyp1, hits give low values 0.989 | locus YOR080W, strain dia2, hits give low values 1 | locus YOR083W, strain WHI5, hits give low values 1.03 | locus YOR106W, strain vam3, hits give low values 0.995 | locus YOR231W, strain MKK1, hits give low values 0.991 | locus YOR265W, strain rbl2, hits give low values 1.01 | locus YOR270C, strain vph1, hits give low values 0.929 | locus YOR290C, strain snf2, hits give low values 1.06 | locus YPL051W, strain arl3, hits give low values 1.01 | locus YPL078C, strain atp4, hits give low values 1.02 | locus YPL106C, strain sse1, hits give low values 1.05 | locus YPL240C, strain hsp82, hits give low values 0.982 | locus YPL256C, strain CLN2, hits give low values 0.978
